Source: PubChem
A selection: hits, their analogues and other compounds. The true share with any hit is near 3.1%.
Tau FP inhib: tau fibrillization inhibition (FP); K18 P301L tau heparin fibrillization, Alexa594 FP, 6 h; Potency, µM (series often up to 57.7 µM), for inactives: at the top dose activity, negative = inhibition, most hits filed as inhibitors; 280,000 tested, 0.39% active; note: nearly all actives have a fitted effect of over 55% in size
Target sequence (P10636 561-689 P618L limits assumed): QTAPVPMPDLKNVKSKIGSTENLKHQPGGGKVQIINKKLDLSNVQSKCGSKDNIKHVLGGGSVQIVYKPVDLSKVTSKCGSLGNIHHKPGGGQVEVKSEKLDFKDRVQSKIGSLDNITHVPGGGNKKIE
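K18 P301L tau (15 uM unlabeled/0.24 uM Alexa 594-labeled, final) + compound + heparin 20 uM final; 100 mM NaOAc pH 7; 6 hr 37 C; ThT 30 uM final added, 1 hr RT; FP ex 555/em 632 nm.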
TR SRC2 fluor cs: Texas Red fluorescence interference in TRb-SRC2 counter-screen. TRb/SRC2 Texas Red total fluorescence interference. Potency, µM (series often up to 106 µM), for the others: at the highest dose fluorescence change, negative = quenching. 280,000 tested, 0.29% active; active = well fitted curve in either direction with a large enough effect; inconclusive = small, poorly fitted or top-dose-only effect
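Flags fluorescent or light-absorbing compounds by total fluorescence, S + 2P, at 555 nm excitation and 632 nm emission. Mixture: 20 nM Texas Red SRC2 peptide, 0.6 uM human TRb LBD, 1 uM T3, 5% DMSO; compound exposure 5 h at ambient temperature.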
Tau ThT inhib: inhibitors of human tau fibril formation, thioflavin T binding; recombinant tau K18 P301L, heparin-induced fibrillization, ThT fluorescence; Potency, µM (series often up to 57.4 µM), inactives show at the highest dose activity, negative = inhibition, usual class: inhibitors; 270,000 tested, 2.1% active; AID 1460; note: nearly all actives have a fitted effect of over 55% in size
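Tau K18 P301L fragment (15 uM unlabeled plus 0.24 uM Alexa 594-labeled) in 100 mM sodium acetate pH 7 with compound, fibrillization induced by 20 uM heparin for 6 hr at 37 C. Thioflavin T (30 uM) added, fluorescence read after 1 hr (ex 450, em 510 nm).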
Tau fluor cs: counter-screen for tau fibril formation inhibitors. tau K18 P301L Alexa594 fluorescence, heparin fibrillization. Potency, µM (series often up to 57.7 µM), inactives show at the top dose activity change, negative = decrease. 280,000 tested, 0.93% active. AID 1463; note: nearly all actives have a fitted effect of over 55% in size
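Human tau K18 P301L (15 uM unlabeled, 0.24 uM Alexa 594-labeled) in 100 mM sodium acetate pH 7 with 20 uM heparin, 6 hr at 37 C. ThT 30 uM added, 1 hr ambient; Alexa 594 FP and total fluorescence read at 555/632 nm.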
TRb SRC2 PPI: inhibitors of human thyroid hormone receptor beta-SRC2 interaction; P10828; TRbeta-SRC2 peptide binding, fluorescence polarization; receptor liganded with 1 µM T3; Potency, µM (titrated, usually from 106 µM), inactives show top-dose activity change, negative = inhibition, hits mostly inhibitors; 280,000 tested, 0.065% active; AID 1469;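 note: plate controls were bound peptide for no effect and peptide without receptor for full effect; nearly all actives have a fitted effect of over 50% in size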
Target sequence (P10828 whole entry, looked up): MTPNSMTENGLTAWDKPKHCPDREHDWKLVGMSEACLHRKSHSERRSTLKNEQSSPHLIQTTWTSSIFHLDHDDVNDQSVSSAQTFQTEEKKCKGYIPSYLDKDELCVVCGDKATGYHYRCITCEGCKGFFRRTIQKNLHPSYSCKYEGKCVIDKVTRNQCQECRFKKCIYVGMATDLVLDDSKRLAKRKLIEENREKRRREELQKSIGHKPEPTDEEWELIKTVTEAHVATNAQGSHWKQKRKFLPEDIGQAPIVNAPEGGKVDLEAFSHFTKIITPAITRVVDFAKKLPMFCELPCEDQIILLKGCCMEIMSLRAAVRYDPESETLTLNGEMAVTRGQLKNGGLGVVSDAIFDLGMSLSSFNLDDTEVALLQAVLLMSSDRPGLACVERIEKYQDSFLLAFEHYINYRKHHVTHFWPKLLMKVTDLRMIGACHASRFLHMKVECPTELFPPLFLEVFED
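A fluorescence polarization screen tested compounds at multiple concentrations against complex formation between 0.6 uM TRb ligand-binding domain and 20 nM Texas Red SRC2 peptide, with 1 uM T3 present; readout after 5 hr.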
The depositor's hits bear a star; [ ] = remark or other dose. Unless noted, calls come from the whole dose curve; as a rule, active = well fitted curve in the direction sought with a large enough effect; inconclusive = small, poorly fitted or top-dose-only effect, or another doubt; inactive = no such curve, though single readings can be large; an effect the other way counts as inactive or inconclusive. Unless noted, % is set by controls: 0 for no effect and ±100 for the full control effect; potency is the fitted concentration of half-maximal effect.

What do the screens show for `CC(COCC(C)OC(=O)c1ccccc1)OC(=O)c1ccccc1` (stereo unspecified)?
TR SRC2 fluor cs: -3%[201 µM]; TRb SRC2 PPI: -1%[201 µM]

Results for COc1cc(NC(=O)c2cc(S(=O)(=O)N3CCc4ccccc43)cn2C)cc(OC)c1OC ?
Tau FP inhib: 14%; TR SRC2 fluor cs: 0%; Tau ThT inhib: -4%; Tau fluor cs: inconclusive; TRb SRC2 PPI: -7%

How did COc1ccccc1-c1cc(C(=O)Nc2sc3c(c2C#N)CCCC3)no1 do in these assays?
Tau FP inhib: inconclusive; TR SRC2 fluor cs: 8%; Tau ThT inhib: 35µM*; Tau fluor cs: -22%; TRb SRC2 PPI: -5%

What do the screens show for `N#CC1=C2SCN(c3ccc(F)cc3)CN2C(=O)CC1c1cccc(F)c1` (stereo unspecified)?
Tau FP inhib: inconclusive; TR SRC2 fluor cs: -4%; Tau ThT inhib: 16µM*; Tau fluor cs: inconclusive; TRb SRC2 PPI: 3%

How did Cc1ccc(C)c(CSc2cn(CCNC(=O)c3ccccc3F)c3ccccc23)c1 do in these assays?
Tau FP inhib: -1%; TR SRC2 fluor cs: 2%; Tau ThT inhib: inconclusive; Tau fluor cs: inconclusive; TRb SRC2 PPI: 9%

Results for O=C(NCCCN1CCN(c2ccc(F)cc2)CC1)c1cc2c(Cl)nc3ccccc3c2s1 ?
Tau FP inhib: -15%; TR SRC2 fluor cs: -5%; Tau ThT inhib: 4%; Tau fluor cs: inconclusive; TRb SRC2 PPI: 0%

How did CCC(=O)N1CCc2cc(CNS(=O)(=O)c3c(C)cc(C)cc3C)ccc21 do in these assays?
Tau FP inhib: 8%; TR SRC2 fluor cs: 0%; Tau ThT inhib: inconclusive; Tau fluor cs: -20%; TRb SRC2 PPI: -2%

What do the screens show for `COC(=O)CCC(=O)OC1(C)C(=O)C2=CN(Cc3ccc(OC)cc3)C(c3ccc(OC)cc3)=CC2=C(Br)C1=O` (stereo unspecified)?
Tau FP inhib: 5%[11.6 µM]; TR SRC2 fluor cs: -3%[11.2 µM]; Tau ThT inhib: -16%[11.5 µM]; Tau fluor cs: -17%[11.6 µM]; TRb SRC2 PPI: 0%[11.2 µM]

Results for CC(=O)Nc1ccc(SCC(CC(C)C)N2CCN(C)CCC2=O)cc1 (stereo unspecified) ?
TR SRC2 fluor cs: -3%; TRb SRC2 PPI: 7%

What do the screens show for `CCOC(=O)CNc1ccc2c(c1)OCO2`?
Tau FP inhib: inconclusive; TR SRC2 fluor cs: -2%; Tau ThT inhib: 32µM*; Tau fluor cs: -28%; TRb SRC2 PPI: -22%

Results for CN1C[C@@H]2C[C@H]1CN2c1cc2c(cc1F)c(=O)c(C(=O)O)cn2C1CC1 ?
TR SRC2 fluor cs: 0%; TRb SRC2 PPI: 1%

Results for O=C(Nc1ccc2c(c1)OCO2)c1ccc(N2CCCC2)c([N+](=O)[O-])c1 ?
Tau FP inhib: 17%; TR SRC2 fluor cs: -4%; Tau ThT inhib: 13µM*; Tau fluor cs: inconclusive; TRb SRC2 PPI: -6%

What do the screens show for `CCOc1ccc(N2C(=O)C(Cl)=C(Nc3ccccc3O)C2=O)cc1`?
Tau FP inhib: inconclusive; TR SRC2 fluor cs: 0%; Tau ThT inhib: 10µM*; Tau fluor cs: inconclusive; TRb SRC2 PPI: -19%

Results for S=C(NNc1cccc(Cl)c1)NC1CCCCC1 ?
Tau FP inhib: inconclusive; TR SRC2 fluor cs: 1%; Tau ThT inhib: 25µM*; Tau fluor cs: -28%; TRb SRC2 PPI: 0%

How did CCOc1c(Cl)cc(CNc2ccc(S(N)(=O)=O)cc2)cc1OC do in these assays?
Tau FP inhib: -1%; TR SRC2 fluor cs: 0%; Tau ThT inhib: 6%; Tau fluor cs: 9%; TRb SRC2 PPI: 5%

How did Oc1nc(Nc2ccc(Cl)cc2Cl)sc1/C=C1\C=Nc2ccccc21 do in these assays?
Tau FP inhib: 9%; TR SRC2 fluor cs: -15%; Tau ThT inhib: 8.9µM*; Tau fluor cs: inconclusive; TRb SRC2 PPI: 0%

Results for COc1cc(O)cc(O)c1C(=O)/C=C/c1ccccc1 ?
Tau FP inhib: -6%; TR SRC2 fluor cs: -3%; Tau ThT inhib: inconclusive; Tau fluor cs: -19%; TRb SRC2 PPI: 8%

How did COc1ccc(/C=C2/SC(c3ccc(C)cc3)=NC2=O)cc1OC do in these assays?
Tau FP inhib: inconclusive; TR SRC2 fluor cs: -3%; Tau ThT inhib: 14µM*; Tau fluor cs: inconclusive; TRb SRC2 PPI: -5%

What do the screens show for `COc1ccc(OC)c(NC(=O)C2=C(C)C(=O)OC23CCCCCC3)c1`?
Tau FP inhib: 10%; TR SRC2 fluor cs: 7%; Tau ThT inhib: -15%; Tau fluor cs: -25%; TRb SRC2 PPI: 3%

Results for CC(C)c1nnc(N2C(=O)c3oc4ccccc4c(=O)c3C2c2cccc(O)c2)s1 (stereo unspecified) ?
Tau FP inhib: -11%; TR SRC2 fluor cs: 2%; Tau ThT inhib: -15%; Tau fluor cs: -25%; TRb SRC2 PPI: 2%

How did CCN1C(=O)[C@H]2[C@H]3[C@H](O)[C@H](O)C/C(=N/OC[C@@H](O)COCc4ccco4)[C@H]3CC[C@@H]2C1=O do in these assays?
Tau FP inhib: inconclusive; TR SRC2 fluor cs: 0%[11.2 µM]; Tau ThT inhib: -14%[11.5 µM]; Tau fluor cs: -23%[11.6 µM]; TRb SRC2 PPI: -3%[11.2 µM]

Results for CC(C)=CC[C@@H](O)C1=CC(=O)c2c(O)ccc(O)c2C1=O ?
Tau FP inhib: 13µM*; TR SRC2 fluor cs: 28µM*[quencher]; Tau ThT inhib: 4.5µM*; Tau fluor cs: inconclusive; TRb SRC2 PPI: -3%

How did COc1ccc(O)c(/C=N/N=C2/C(=O)Nc3ccccc32)c1 do in these assays?
Tau FP inhib: 2%; TR SRC2 fluor cs: -3%; Tau ThT inhib: inconclusive; Tau fluor cs: -12%; TRb SRC2 PPI: -5%

How did O=C(Nc1ccc(N2CCCCC2)c(Cl)c1)c1ccc2c(c1)OCCO2 do in these assays?
Tau FP inhib: 12%; TR SRC2 fluor cs: 0%; Tau ThT inhib: inconclusive; Tau fluor cs: 14µM*[quencher]; TRb SRC2 PPI: -2%

What do the screens show for `CC(=O)Nc1ccc(NC(=O)/C=C/c2cccc(C(F)(F)F)c2)cc1`?
Tau FP inhib: 5%; TR SRC2 fluor cs: 3.2µM*[quencher]; Tau ThT inhib: 6%; Tau fluor cs: 2%; TRb SRC2 PPI: inconclusive

Results for CN(C)C(=O)n1nnnc1Cc1ccc(-c2ccccc2)cc1 ?
Tau FP inhib: 5%; TR SRC2 fluor cs: -1%; Tau ThT inhib: -11%; Tau fluor cs: -8%; TRb SRC2 PPI: -1%

What do the screens show for `Nc1ccc2ncccc2c1N`?
Tau FP inhib: inconclusive; TR SRC2 fluor cs: -3%; Tau ThT inhib: 25µM*; Tau fluor cs: inconclusive; TRb SRC2 PPI: 5%

Results for CCN1CCN(c2ccc(NC(=O)CCc3c(C)nc4c(-c5ccc(F)cc5)c(C)nn4c3C)cc2)CC1 ?
Tau FP inhib: 2%; TR SRC2 fluor cs: 0%; Tau ThT inhib: inconclusive; Tau fluor cs: 18µM*[quencher]; TRb SRC2 PPI: 0%

What do the screens show for `CN1C(=O)c2ccccc2Sc2ccc(NC(=O)NC3CC3)cc21`?
Tau FP inhib: -1%; TR SRC2 fluor cs: -3%; Tau ThT inhib: -19%; Tau fluor cs: -22%; TRb SRC2 PPI: -16%

What do the screens show for `CC(=O)C(=Nc1ccccc1Cl)NNc1ccc(Cl)cc1`?
Tau FP inhib: inconclusive; TR SRC2 fluor cs: 3%; Tau ThT inhib: 6.3µM*; Tau fluor cs: inconclusive; TRb SRC2 PPI: -13%

How did CCn1c(C)c(C(C)=O)c(N2CCN(C(c3ccccc3)c3ccccc3)CC2)nc1=S do in these assays?
Tau FP inhib: 5%; TR SRC2 fluor cs: 3%; Tau ThT inhib: 4%; Tau fluor cs: 3%; TRb SRC2 PPI: 8%
